The source of these data is PubChem BioAssay (NCI).

Compounds without any hit were thinned out: in the full panel of roughly 83,000, 20% have a hit.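 Single-dose data. Exposure time 48 hours. Values below 10 considered active.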 Values without a mark were called inactive. Activity calls are given as the source filed them.

Among the test systems are NCI-H23 lung; NCI-H226 lung; HOP-62 NSCLC; NCI-H460 lung; HOP-92 NSCLC; NCI-H522 lung; A549/ATCC NSCLC; 786-0 renal; COLO 205 colon.
What all share (assay): NCI-60 one-dose screen, 48 h (100 = growth as untreated, 0 = no growth, -100 = all killed)
Common to all, as to conditions: 10 µM

Regarding `COc1cc(C2CC(c3ccc4c(c3)OCO4)=NN2c2ccccc2)cc(OC)c1OC` (stereo unspecified), the growth with NCI-H23 lung was 93.9%; in the experiment with NCI-H226 lung, 102%; with HOP-62 NSCLC it was 104%; in the experiment with NCI-H460 lung it was 103%; with HOP-92 NSCLC it was 84.1%; in the experiment with NCI-H522 lung, 73.4%. The figures for the growth in the experiment with A549/ATCC NSCLC, in the experiment with 786-0 renal and with COLO 205 colon were 98.5%, 95.9% and 86.8%, respectively.
Take `CCN(CC)CCOc1cccc2c1C(=O)c1ccccc1C2=O`: the growth in the experiment with NCI-H23 lung was 88.2%; in the experiment with NCI-H226 lung, 93.8%; with HOP-62 NSCLC, 82.5%; in the experiment on NCI-H460 lung, 101%; with HOP-92 NSCLC, 71.2%; with NCI-H522 lung, 84.3%. In addition, the growth with A549/ATCC NSCLC was 90.6%; in the experiment with 786-0 renal, 93.1%; in the experiment with COLO 205 colon, 68.6%.
With `COc1cc(C(=O)/C=C/c2c[nH]c3ccccc23)cc(OC)c1OC`, the growth in the experiment on NCI-H23 lung was 16.1%; with NCI-H226 lung, 55.6%; in the experiment with HOP-62 NSCLC, 41.1%; in the experiment with NCI-H460 lung it was 8.04% (active); with HOP-92 NSCLC, 39.2%; with NCI-H522 lung, -27% (active). The growth in the experiment on A549/ATCC NSCLC was 17.7%; in the experiment on 786-0 renal, 12.2%; in the experiment with COLO 205 colon, -65.1% (active).
`Cc1nn(-c2ccccc2)c2nc(Cl)c(C=O)c(-c3ccccc3)c12`: the growth in the experiment on NCI-H23 lung is 80.6%; with NCI-H226 lung it was 93.3%; in the experiment with HOP-62 NSCLC it was 115%; in the experiment with NCI-H460 lung, 94%; in the experiment on HOP-92 NSCLC it was 65.7%; in the experiment with NCI-H522 lung, 106%. The growth is 78.3% with A549/ATCC NSCLC, 94.5% in the experiment with 786-0 renal and 121% with COLO 205 colon.
In the case of `O=C(O)COc1c(Cl)cc([N+](=O)[O-])cc1Cl`, the growth was 99% in the experiment with NCI-H23 lung; 96.4% in the experiment with NCI-H226 lung; 88.8% in the experiment on HOP-62 NSCLC; 109% with NCI-H460 lung; 78.5% in the experiment on HOP-92 NSCLC; 76.8% in the experiment on NCI-H522 lung. Also, the growth in the experiment with A549/ATCC NSCLC was 81.7%; with 786-0 renal it was 88.6%; with COLO 205 colon, 102%.
For `CC(C)CCN(CCC(C)C)CC(=O)Nc1ccc(S(=O)(=O)c2ccc(NC(=O)CN(CCC(C)C)CCC(C)C)cc2)cc1`, the growth in the experiment with NCI-H23 lung is 46.3%; in the experiment with NCI-H226 lung, 76.7%; in the experiment with HOP-62 NSCLC, 67.5%; in the experiment with NCI-H460 lung, 48.2%; in the experiment on HOP-92 NSCLC it was 75%; in the experiment with NCI-H522 lung it was -64.6% (active). Also, the values for the growth in the experiment with A549/ATCC NSCLC, with 786-0 renal and in the experiment with COLO 205 colon were 53.7%, 18% and 29.6%, respectively.
With `O=C(O)c1cc([N+](=O)[O-])ccc1Oc1ccccc1`, the growth is 101% in the experiment on NCI-H23 lung; 98.6% in the experiment on NCI-H226 lung; 101% in the experiment on HOP-62 NSCLC; 105% in the experiment with NCI-H460 lung; 65.8% in the experiment with HOP-92 NSCLC; 97.1% with NCI-H522 lung. In addition, the growth in the experiment with A549/ATCC NSCLC was 99.7%; in the experiment on 786-0 renal it was 104%; in the experiment with COLO 205 colon it was 104%.
In the case of `CC(C)C1=C(O)C2=C(C(=O)C1=O)[C@@]1(C)CCCC(C)(C)[C@@H]1CC2`, the growth in the experiment on NCI-H23 lung is 65.8%; in the experiment on NCI-H226 lung, 83.5%; in the experiment with HOP-62 NSCLC, 70.6%; in the experiment with NCI-H460 lung, 37.6%; in the experiment with HOP-92 NSCLC, 53.6%; in the experiment with NCI-H522 lung, 86.9%. Besides, the results for the growth with A549/ATCC NSCLC, in the experiment on 786-0 renal and in the experiment with COLO 205 colon were 62.1%, 78.7% and 92.7%, respectively.
On to `Cc1c(C(N)=O)sc2c1c(=O)n(Cc1ccccc1)c1nnc(-c3ccc(Br)cc3)n21`, for which the growth in the experiment on NCI-H23 lung was 39%; with NCI-H226 lung, 26.6%; with HOP-62 NSCLC it was 37.7%; in the experiment on NCI-H460 lung, 4.4% (active); in the experiment on HOP-92 NSCLC, 43.4%; in the experiment with NCI-H522 lung, 47.9%. Moreover, the growth in the experiment on A549/ATCC NSCLC was 10.1%; in the experiment with 786-0 renal, -15.5% (active); in the experiment on COLO 205 colon, 16.8%.
As for `CCn1c(SC/C(=N/O)c2ccccc2)nnc1-c1ccccc1`, the growth with NCI-H23 lung is 103%; with NCI-H226 lung, 108%; with HOP-62 NSCLC it was 111%; with NCI-H460 lung it was 102%; in the experiment with HOP-92 NSCLC it was 62.5%; with NCI-H522 lung it was 112%. Also, the growth with A549/ATCC NSCLC was 101%; in the experiment with 786-0 renal it was 105%; in the experiment with COLO 205 colon it was 115%.
As to `Cc1c(O)c(=O)ccn1C1CCC(CC2CCC(n3ccc(=O)c(O)c3C)CC2)CC1` (stereo unspecified), the growth in the experiment on NCI-H23 lung was 39.5%; with NCI-H226 lung it was 42.1%; in the experiment on HOP-62 NSCLC it was 36.2%; in the experiment on NCI-H460 lung, 12.5%; in the experiment on HOP-92 NSCLC, 51.8%; in the experiment on NCI-H522 lung it was 31.3%. The growth in the experiment on A549/ATCC NSCLC was 46.4%; in the experiment with 786-0 renal it was 46.5%; with COLO 205 colon it was 23.5%.
In the case of `Cc1ccc(C(C)C)c(O)c1NC(=O)OC(C)C`, the growth in the experiment on NCI-H23 lung is 96.2%; with NCI-H226 lung, 99.4%; in the experiment with HOP-62 NSCLC, 91.6%; with NCI-H460 lung it was 102%; in the experiment on HOP-92 NSCLC it was 75.7%; in the experiment on NCI-H522 lung, 84.8%. Further, the figures for the growth in the experiment with A549/ATCC NSCLC, with 786-0 renal and with COLO 205 colon were 104%, 92.3% and 99.6%, respectively.
`CN(C)CCOc1cccc(NC2=C(Cl)C(=O)C(Nc3cccc(OCCN(C)C)c3)=C(Cl)C2=O)c1`: the growth in the experiment on NCI-H23 lung was -59.5% (active); in the experiment with NCI-H226 lung it was -74.6% (active); with HOP-62 NSCLC it was -82.9% (active); in the experiment with NCI-H460 lung, 55.4%; in the experiment on HOP-92 NSCLC it was -70.1% (active); in the experiment with NCI-H522 lung, -91.3% (active). Further, the growth with A549/ATCC NSCLC was 57.9%; in the experiment on 786-0 renal it was -86.4% (active); in the experiment with COLO 205 colon, -82.9% (active).
As for `COc1ccc(/C=C/C(=O)C(=O)/C=C/c2ccc(OC)c(OC)c2)cc1OC`, the growth in the experiment on NCI-H23 lung was 21.6%; in the experiment on NCI-H226 lung, 38.9%; with HOP-62 NSCLC it was 93.2%; in the experiment on NCI-H460 lung, 51.7%; in the experiment on HOP-92 NSCLC, 109%; in the experiment with NCI-H522 lung, 47.8%. For the same compound, the growth with A549/ATCC NSCLC is 69.9%; with 786-0 renal it was 3.43% (active); in the experiment with COLO 205 colon, -20.8% (active).
